From the supplement of paper PMC10849652
Targets with a hit are over-represented here; the source holds about 7,900 in all. About 0.6% of all pairs of compound and target were hits.

Tests used:
Assay in all cases: log2 fold change, soluble protein after heating vs DMSO (PISA); higher = thermal stabilisation; K562 cells, 10 uM, 30 min; active = over 0.2 and 3.5 SD of the protein, either way, in both replicates (recomputed)
saracatinib = compound: CN1CCN(CCOc2cc(OC3CCOCC3)c3c(Nc4c(Cl)ccc5c4OCO5)ncnc3c2)CC1 [saracatinib]
How it was run: (§1)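 K562 cells at 2×10^6 cells/mL were exposed to 10 μM compound for 30 min, then aliquots were heated for 3 min across 48°C-58°C, pooled, and extracted in PBS containing 0.5% NP-40 at 4°C. The supernatant after 21,000xg for 90 min was taken as soluble protein and measured by TMTpro 16plex LC-MS/MS with channel sums equalised. Thermal stability is reported relative to control samples, with values from duplicates. Fold changes are given on a log2 scale.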

sotrastaurin = compound: CN1CCN(c2nc(C3=C(c4c[nH]c5ccccc45)C(=O)NC3=O)c3ccccc3n2)CC1 [sotrastaurin]
How it was run: as §1

alvocidib = compound: CN1CC[C@H](c2c(O)cc(O)c3c(=O)cc(-c4ccccc4Cl)oc23)[C@H](O)C1 [alvocidib]
How it was run: as §1

Tubastatin A = compound: CN1CCc2c(c3ccccc3n2Cc2ccc(C(=O)NO)cc2)C1 [Tubastatin A]
How it was run: as §1

[1] = compound: CNC(=O)C1=CC=CC=C1NC2=NC(=NC=C2Cl)NC3=C(C=C(C=C3)N4CCOCC4)OC
How it was run: as §1

defactinib = compound: CNC(=O)c1ccc(Nc2ncc(C(F)(F)F)c(NCc3nccnc3N(C)S(C)(=O)=O)n2)cc1 [defactinib]
How it was run: as §1

rucaparib = compound: CNCc1ccc(-c2[nH]c3cc(F)cc4c3c2CCNC4=O)cc1 [rucaparib]
How it was run: as §1

[2] = compound: CNc1nc(-c2ccc3c(N)n[nH]c3c2)cc(N2C[C@@H](C(=O)NC3CCCCC3)CC[C@H]2C)n1
How it was run: as §1

encorafenib = compound: COC(=O)N[C@@H](C)CNc1nccc(-c2cn(C(C)C)nc2-c2cc(Cl)cc(NS(C)(=O)=O)c2F)n1 [encorafenib]
How it was run: as §1

[3] = compound: COC(=O)[C@H](CCSC)NC(=O)C1=C(C=C(C=C1)NC[C@H](CS)N)C2=CC=CC=C2
How it was run: as §1

filanesib = compound: CON(C)C(=O)N1N=C(c2cc(F)ccc2F)S[C@@]1(CCCN)c1ccccc1 [filanesib]
How it was run: as §1

zotarolimus = compound: CO[C@H]1C[C@@H]2CC[C@@H](C)[C@@](O)(O2)C(=O)C(=O)N2CCCC[C@H]2C(=O)O[C@H]([C@H](C)C[C@@H]2CC[C@H](n3cnnn3)[C@H](OC)C2)CC(=O)[C@H](C)/C=C(\C)[C@@H](O)[C@@H](OC)C(=O)[C@H](C)C[C@H](C)/C=C/C=C/C=C/1C [zotarolimus]
How it was run: as §1

idasanutlin = compound: COc1cc(C(=O)O)ccc1NC(=O)[C@@H]1N[C@@H](CC(C)(C)C)[C@](C#N)(c2ccc(Cl)cc2F)[C@H]1c1cccc(Cl)c1F [idasanutlin]
How it was run: as §1

alisertib = compound: COc1cc(Nc2ncc3c(n2)-c2ccc(Cl)cc2C(c2c(F)cccc2OC)=NC3)ccc1C(=O)O [alisertib]
How it was run: as §1

[4] = compound: COc1cc2nc(-c3cc(F)ccc3O)nc(N[C@@H]3CNC[C@H]3C(C)(C)O)c2cc1OC
How it was run: as §1

gefitinib = compound: COc1cc2ncnc(Nc3ccc(F)c(Cl)c3)c2cc1OCCCN1CCOCC1 [gefitinib]
How it was run: as §1

[5] = compound: COc1cccc2cc(-c3nc([C@H]4CC[C@H](C(=O)O)CC4)n4ncnc(N)c34)[nH]c12
How it was run: as §1

lapatinib = compound: CS(=O)(=O)CCNCc1ccc(-c2ccc3ncnc(Nc4ccc(OCc5cccc(F)c5)c(Cl)c4)c3c2)o1 [lapatinib]
How it was run: as §1

[6] = compound: COC1=CC=C(C=C1)CN2C=CC3=C2C=C(C=C3)C(=O)NO
How it was run: as §1

pictilisib = compound: CS(=O)(=O)N1CCN(Cc2cc3nc(-c4cccc5[nH]ncc45)nc(N4CCOCC4)c3s2)CC1 [pictilisib]
How it was run: as §1

Measured: log2 fold change

ARHGAP4 isoform 2 (UniProt P98171)
Chain of UniProt P98171 (P98171 whole entry, looked up): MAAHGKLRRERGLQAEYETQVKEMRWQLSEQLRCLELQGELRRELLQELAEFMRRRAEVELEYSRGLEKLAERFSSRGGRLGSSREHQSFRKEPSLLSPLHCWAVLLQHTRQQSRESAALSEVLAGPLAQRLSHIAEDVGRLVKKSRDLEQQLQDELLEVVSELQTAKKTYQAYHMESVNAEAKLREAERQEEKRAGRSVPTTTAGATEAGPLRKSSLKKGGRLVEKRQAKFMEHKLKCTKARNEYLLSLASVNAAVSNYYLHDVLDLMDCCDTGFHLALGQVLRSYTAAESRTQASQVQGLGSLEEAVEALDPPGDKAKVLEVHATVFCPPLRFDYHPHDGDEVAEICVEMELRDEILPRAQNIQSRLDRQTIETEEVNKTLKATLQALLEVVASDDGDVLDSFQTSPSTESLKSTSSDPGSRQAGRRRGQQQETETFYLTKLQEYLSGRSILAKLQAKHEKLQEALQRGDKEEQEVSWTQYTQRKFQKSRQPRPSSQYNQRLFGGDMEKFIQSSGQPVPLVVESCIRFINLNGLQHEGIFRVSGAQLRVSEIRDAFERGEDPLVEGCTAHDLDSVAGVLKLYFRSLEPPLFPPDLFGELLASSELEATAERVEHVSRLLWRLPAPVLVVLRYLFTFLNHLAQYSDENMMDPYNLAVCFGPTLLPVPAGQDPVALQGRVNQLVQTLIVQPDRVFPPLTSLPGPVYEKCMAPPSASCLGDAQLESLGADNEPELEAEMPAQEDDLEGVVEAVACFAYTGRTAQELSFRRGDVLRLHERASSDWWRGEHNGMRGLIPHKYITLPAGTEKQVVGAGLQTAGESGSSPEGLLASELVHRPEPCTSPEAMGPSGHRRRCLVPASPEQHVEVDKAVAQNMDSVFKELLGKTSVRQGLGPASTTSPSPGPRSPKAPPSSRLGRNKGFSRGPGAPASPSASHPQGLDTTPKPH
inactive: saracatinib -0.094 | sotrastaurin 0.115 | alvocidib 0.089 | Tubastatin A -0.172 | [1] -0.096 | defactinib 0.22 | rucaparib -0.062 | [2] -0.139 | encorafenib 0.047 | [3] 0.097 | filanesib 0.027 | zotarolimus -0.012 | idasanutlin 0.104 | alisertib 0.166 | [4] 0.067 | gefitinib -0.211 | [5] 0.028 | lapatinib 0.051

ALKBH4 (UniProt Q9NXW9)
Chain of UniProt Q9NXW9 (Q9NXW9 whole entry, looked up): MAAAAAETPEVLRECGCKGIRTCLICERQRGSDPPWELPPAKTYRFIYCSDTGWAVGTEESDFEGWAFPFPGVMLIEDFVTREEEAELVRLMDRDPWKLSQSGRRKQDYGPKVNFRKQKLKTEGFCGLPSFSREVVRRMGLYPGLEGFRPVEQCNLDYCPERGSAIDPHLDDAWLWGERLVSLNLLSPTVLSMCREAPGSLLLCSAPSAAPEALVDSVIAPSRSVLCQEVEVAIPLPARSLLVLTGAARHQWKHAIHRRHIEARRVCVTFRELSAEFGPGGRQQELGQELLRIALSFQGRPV
inactive: saracatinib -0.072 | sotrastaurin -0.106 | alvocidib -0.227 | Tubastatin A 0.086 | [1] 0.198 | defactinib -0.056 | rucaparib 0.07 | [2] 0.03 | encorafenib 0.074 | [3] 0.071 | [6] -0.203 | filanesib -0.036 | zotarolimus 0.06 | idasanutlin -0.036 | alisertib 0.086 | [4] -0.058 | [5] 0.014 | lapatinib -0.023 | pictilisib 0.106

AUNIP isoform 2 (UniProt Q9H7T9)
Chain of UniProt Q9H7T9 (Q9H7T9 whole entry, looked up): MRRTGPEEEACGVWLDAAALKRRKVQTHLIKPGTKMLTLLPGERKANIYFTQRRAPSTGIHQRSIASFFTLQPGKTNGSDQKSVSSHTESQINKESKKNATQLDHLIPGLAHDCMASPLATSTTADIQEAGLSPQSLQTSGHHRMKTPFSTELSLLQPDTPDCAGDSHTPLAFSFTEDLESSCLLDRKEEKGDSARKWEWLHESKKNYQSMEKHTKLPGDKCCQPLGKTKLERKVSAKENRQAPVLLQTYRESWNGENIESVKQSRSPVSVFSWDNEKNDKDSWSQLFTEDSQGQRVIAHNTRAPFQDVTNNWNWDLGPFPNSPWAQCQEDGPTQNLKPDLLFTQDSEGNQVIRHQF
inactive: saracatinib -0.007 | sotrastaurin -0.085 | alvocidib 0.053 | Tubastatin A 0.278 | [1] 0.189 | defactinib 0.043 | [2] -0.086 | [3] 0.342 | filanesib 0.125 | zotarolimus -0.044 | idasanutlin 0.142 | [4] -0.229 | lapatinib 0.099

ATP6V1C1 (UniProt P21283)
Chain of UniProt P21283 (P21283 whole entry, looked up): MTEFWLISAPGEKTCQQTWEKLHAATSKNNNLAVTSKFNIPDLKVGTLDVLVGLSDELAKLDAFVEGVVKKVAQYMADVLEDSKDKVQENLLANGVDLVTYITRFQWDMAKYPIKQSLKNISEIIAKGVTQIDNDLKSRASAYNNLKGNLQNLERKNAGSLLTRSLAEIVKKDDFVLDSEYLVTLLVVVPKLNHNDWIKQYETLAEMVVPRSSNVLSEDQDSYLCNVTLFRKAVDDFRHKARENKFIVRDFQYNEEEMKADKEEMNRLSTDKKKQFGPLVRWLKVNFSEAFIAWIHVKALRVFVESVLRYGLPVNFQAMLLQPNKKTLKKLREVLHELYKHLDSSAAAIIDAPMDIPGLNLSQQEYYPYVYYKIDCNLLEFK
inactive: saracatinib -0.193 | sotrastaurin -0.07 | alvocidib 0.026 | Tubastatin A 0.059 | [1] -0.034 | defactinib -0.011 | rucaparib 0.137 | [2] 0.004 | encorafenib 0.083 | [3] -0.013 | [6] -0.012 | filanesib 0.029 | zotarolimus 0.08 | idasanutlin 0.016 | alisertib -0.069 | [4] -0.091 | gefitinib -0.286 | [5] -0.206 | lapatinib -0.046 | pictilisib -0.022

AFDN isoform 1 (UniProt P55196)
Chain of UniProt P55196 (P55196 whole entry, looked up): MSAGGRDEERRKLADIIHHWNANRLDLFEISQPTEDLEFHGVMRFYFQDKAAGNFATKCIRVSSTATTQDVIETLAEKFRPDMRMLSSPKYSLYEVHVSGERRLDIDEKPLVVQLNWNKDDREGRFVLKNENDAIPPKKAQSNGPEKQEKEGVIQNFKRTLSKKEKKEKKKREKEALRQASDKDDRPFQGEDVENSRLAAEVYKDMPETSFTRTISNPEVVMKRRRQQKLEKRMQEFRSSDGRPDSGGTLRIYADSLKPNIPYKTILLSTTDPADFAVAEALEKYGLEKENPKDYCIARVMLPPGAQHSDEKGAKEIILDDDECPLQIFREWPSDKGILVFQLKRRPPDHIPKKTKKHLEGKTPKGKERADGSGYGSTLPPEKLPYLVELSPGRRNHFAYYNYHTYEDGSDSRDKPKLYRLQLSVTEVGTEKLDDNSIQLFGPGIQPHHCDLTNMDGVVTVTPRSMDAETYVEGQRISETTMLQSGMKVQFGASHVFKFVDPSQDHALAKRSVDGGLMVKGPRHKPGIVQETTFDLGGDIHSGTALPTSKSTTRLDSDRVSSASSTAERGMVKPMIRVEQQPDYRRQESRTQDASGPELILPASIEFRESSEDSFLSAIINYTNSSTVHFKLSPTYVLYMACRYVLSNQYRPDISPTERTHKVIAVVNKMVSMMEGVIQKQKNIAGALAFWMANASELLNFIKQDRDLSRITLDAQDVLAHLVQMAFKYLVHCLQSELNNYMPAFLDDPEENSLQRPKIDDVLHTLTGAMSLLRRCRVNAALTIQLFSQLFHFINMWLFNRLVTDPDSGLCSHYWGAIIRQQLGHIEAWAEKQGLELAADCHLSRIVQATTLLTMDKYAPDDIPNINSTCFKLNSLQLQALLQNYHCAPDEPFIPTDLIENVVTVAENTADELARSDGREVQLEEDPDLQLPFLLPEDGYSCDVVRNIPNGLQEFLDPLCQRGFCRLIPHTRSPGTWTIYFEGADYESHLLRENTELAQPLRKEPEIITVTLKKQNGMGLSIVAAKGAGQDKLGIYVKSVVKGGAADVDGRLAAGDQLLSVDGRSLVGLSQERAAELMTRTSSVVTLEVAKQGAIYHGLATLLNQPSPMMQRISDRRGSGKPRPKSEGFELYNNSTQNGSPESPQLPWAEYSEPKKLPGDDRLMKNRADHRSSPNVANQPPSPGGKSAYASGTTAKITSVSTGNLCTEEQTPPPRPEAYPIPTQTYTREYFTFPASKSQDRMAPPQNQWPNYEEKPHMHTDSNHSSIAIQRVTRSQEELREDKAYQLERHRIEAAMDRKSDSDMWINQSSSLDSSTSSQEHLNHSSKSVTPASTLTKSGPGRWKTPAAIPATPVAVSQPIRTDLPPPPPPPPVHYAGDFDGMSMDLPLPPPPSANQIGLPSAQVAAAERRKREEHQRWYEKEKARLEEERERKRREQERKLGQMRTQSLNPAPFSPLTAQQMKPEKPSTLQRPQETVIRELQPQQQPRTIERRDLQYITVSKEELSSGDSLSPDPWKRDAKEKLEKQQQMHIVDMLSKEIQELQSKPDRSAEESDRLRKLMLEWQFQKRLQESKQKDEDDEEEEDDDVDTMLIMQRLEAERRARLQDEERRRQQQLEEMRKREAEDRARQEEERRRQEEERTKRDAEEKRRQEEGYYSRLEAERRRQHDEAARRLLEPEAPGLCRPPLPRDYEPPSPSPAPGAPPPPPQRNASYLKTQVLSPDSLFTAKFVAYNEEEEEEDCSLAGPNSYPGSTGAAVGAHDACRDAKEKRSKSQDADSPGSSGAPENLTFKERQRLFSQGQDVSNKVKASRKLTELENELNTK
inactive: saracatinib -0.192 | sotrastaurin -0.047 | alvocidib -0.182 | [1] -0.025 | defactinib 0.021 | rucaparib 0.009 | [2] -0.175 | encorafenib 0.018 | [3] -0.302 | [6] -0.151 | filanesib 0.024 | zotarolimus -0.01 | idasanutlin 0.019 | alisertib 0.127 | [5] 0.074 | pictilisib -0.144

BRD2 isoform 2 (UniProt P25440)
inactive: saracatinib 0 | sotrastaurin -0.172 | alvocidib -0.111 | Tubastatin A -0.37 | [1] 0.146 | defactinib -0.125 | [2] 0.255 | [3] -0.074 | [6] -0.174 | filanesib -0.11 | zotarolimus -0.361 | idasanutlin 0.072 | [4] 0.214 | lapatinib 0.005 | pictilisib 0.016

AP4S1 (UniProt Q9Y587)
Chain of UniProt Q9Y587 (Q9Y587 whole entry, looked up): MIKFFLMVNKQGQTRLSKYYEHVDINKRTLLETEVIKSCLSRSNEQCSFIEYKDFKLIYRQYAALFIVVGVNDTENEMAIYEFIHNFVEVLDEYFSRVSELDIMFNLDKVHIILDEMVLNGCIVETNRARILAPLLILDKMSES
inactive: saracatinib -0.08 | sotrastaurin -0.117 | alvocidib -0.099 | [1] -0.05 | defactinib 0.059 | rucaparib 0.039 | [2] -0.072 | encorafenib 0.073 | [3] 0.008 | [6] -0.039 | filanesib 0.029 | zotarolimus 0.126 | idasanutlin -0.061 | alisertib -0.098 | [4] -0.002 | gefitinib -0.083 | [5] 0.036 | lapatinib -0.047

AGO1 (UniProt Q9UL18)
inactive: saracatinib -0.066 | sotrastaurin -0.307 | alvocidib 0.141 | Tubastatin A -0.164 | [1] -0.039 | defactinib -0.03 | rucaparib 0.16 | [2] -0.085 | encorafenib 0.086 | [3] -0.036 | [6] -0.107 | filanesib -0.015 | zotarolimus -0.069 | idasanutlin 0.009 | alisertib 0.05 | [4] -0.031 | gefitinib -0.119 | [5] -0.029 | lapatinib 0.061 | pictilisib -0.002

ADD3 isoform 2 (UniProt Q9UEY8)
Chain of UniProt Q9UEY8 (Q9UEY8 whole entry, looked up): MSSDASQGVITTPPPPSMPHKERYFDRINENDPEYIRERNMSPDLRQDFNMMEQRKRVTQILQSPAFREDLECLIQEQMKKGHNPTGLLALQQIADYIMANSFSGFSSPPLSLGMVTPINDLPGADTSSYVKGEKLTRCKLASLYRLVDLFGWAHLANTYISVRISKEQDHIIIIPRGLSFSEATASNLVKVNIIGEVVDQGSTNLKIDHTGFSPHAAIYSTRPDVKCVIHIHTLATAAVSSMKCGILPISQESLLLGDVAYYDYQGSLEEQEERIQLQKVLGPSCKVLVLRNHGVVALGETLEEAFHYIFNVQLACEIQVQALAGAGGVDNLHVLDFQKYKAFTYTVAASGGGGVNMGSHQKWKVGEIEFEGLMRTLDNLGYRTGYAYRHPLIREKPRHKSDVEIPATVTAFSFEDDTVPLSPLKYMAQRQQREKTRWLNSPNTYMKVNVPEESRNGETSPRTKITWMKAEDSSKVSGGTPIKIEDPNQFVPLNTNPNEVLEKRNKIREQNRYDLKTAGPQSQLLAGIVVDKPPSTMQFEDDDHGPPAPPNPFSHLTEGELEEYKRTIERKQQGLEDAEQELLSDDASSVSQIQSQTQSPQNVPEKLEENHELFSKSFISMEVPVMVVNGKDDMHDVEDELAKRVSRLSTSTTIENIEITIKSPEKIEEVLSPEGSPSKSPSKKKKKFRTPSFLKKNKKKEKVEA
inactive: saracatinib -0.112 | sotrastaurin 0.014 | alvocidib -0.166 | Tubastatin A 0.058 | defactinib -0.025 | rucaparib -0.036 | [2] -0.172 | encorafenib -0.166 | [3] -0.025 | [6] -0.022 | filanesib -0.025 | zotarolimus 0.186 | idasanutlin -0.276 | alisertib -0.042 | [4] 0.094 | [5] -0.003 | lapatinib -0.028 | pictilisib 0.125
